Calls of active or inactive are those of the source.

Test [1] has as its system Human papillomavirus type 1a protein E7 (residues 44-93). Briefly: HPV1a E7 fragment binders on microarrays, primary screen, biochemical, small-molecule microarray, residues 44-93, 635 nm fluorescence (AID 1108).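 Note: E7 fragment applied at 1 µg/mL in TBST for 1 h at 4 C; score combines spot fluorescence with its signal to noise ratio.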 Particulars: small-molecule microarray binding, fluorescence 635 nm; higher = more signal.
Test [2] can be described thus: modulators of HCV replicon luciferase signal, primary screen, HCV replication inhibitor project, Huh7 cells, luciferase reporter (AID 1109).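 Note: huh7 hepatoma cells harbouring a luciferase neomycin HCV replicon reporter; luciferase luminescence as measure of HCV replicon replication; test concentration not given here.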 The note with it: 48 h, higher = more signal. A general note: In antiviral work, replicon cells carry a viral genome segment that copies itself.
Test [3] concerns the target Left-right determination factor 2 (Homo sapiens) (UniProt O00292). Briefly: LEFTY2 binders on small-molecule microarrays, primary screen, biochemical, small-molecule microarray, 635 nm fluorescence scan (AID 1110). The note with it: LEFTY2 binding, higher = more signal.
Test [4] concerns the target Calmodulin-1 (Homo sapiens) (UniProt P0DP23). Briefly: CALM1 binders on microarrays, EGTA buffer, profiling panel, biochemical, small-molecule microarray, Cy5-labelled CALM1 (AID 1111).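 Note: labelled calmodulin applied in Tris saline Tween buffer holding calcium plus EGTA and DTT.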 Particulars: Cy5-CALM1 binding fluorescence, higher = more signal.
Test [5] shares this target. Briefly: calcium-bound CALM1 binders on microarrays, profiling panel, artefact control for SMM control-protein annotation, biochemical, small-molecule microarray, Cy5-labelled CALM1, plus calcium (AID 1112).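 Note: score merges spot fluorescence with signal to noise from triplicate slides.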 Particulars: Cy5-CALM1 binding fluorescence, higher = more signal.
A short description of test [6]: small-molecule microarray binders of probe aWnt5a, primary screen, biochemical, biotinylated probe, 635/667 nm fluorescence (AID 1113).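 Note: score merges 667 nm fluorescence intensity with signal-to-noise per printed feature.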 Particulars: higher = more signal.
Test [7] can be described thus: small-molecule microarray binders of probe aShh, primary screen, biochemical, biotinylated probe, 635/667 nm fluorescence (AID 1114).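 Note: probe is biotin-labelled aShh protein from a stem cell growth factor screen; measures binding of labelled protein to compounds printed on the slide; score merges feature fluorescence at 667 nm with signal-to-noise.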 The note with it: higher = more signal.
A short description of test [8]: small-molecule microarray binders of probe aNog, primary screen, biochemical, biotinylated probe, 635/667 nm fluorescence (AID 1115).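 Note: probe is biotinylated aNog protein used at 0.15 µg/mL for 1 h at 4 C; z-score combines 667 nm fluorescence of each spot with its signal to noise.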 The note with it: higher = more signal.
Test [9] concerns the target Torsin-1A-interacting protein 1 (Homo sapiens) (UniProt Q5JTV8). The experiment in a line: LAP1 binders from COS7 cell lysate, primary screen, small-molecule microarray, 635/667 nm fluorescence (AID 1116). The note with it: COS7-hLAP1 lysate binding, 635 nm fluorescence, higher = more signal.
The target in test [10] is Alpha-bungarotoxin (Bungarus multicinctus) (UniProt P60615). The experiment in a line: alpha-bungarotoxin binders on microarray, profiling panel, artefact control for SMM control protein annotation, biochemical, small-molecule microarray, Alexa647 label, 635/667 nm fluorescence (AID 1117). Particulars: alpha-BTX-A647 binding fluorescence, higher = more signal.
Test [11] deals with Albumin (Bos taurus) (UniProt P02769). Briefly: bovine serum albumin binders on microarray, profiling panel, artefact control for SMM control protein annotation, biochemical, small-molecule microarray, Alexa647 label, 635/667 nm fluorescence (AID 1118).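 Note: score merges 667 nm emission intensity and signal-to-noise per printed compound spot.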 Particulars: BSA-A647 binding, fluorescence 635 nm, higher = more signal.
A short description of test [12]: small-molecule microarray binders of probe aXIP, primary screen, biochemical, NeuroSMM set, 635/667 nm fluorescence (AID 1119).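 Note: probe is the protein aXip251-270 applied at 1 µg/mL to compound-printed slides; binding of probe to printed compounds measured as 667 nm fluorescence plus signal to noise.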 The note with it: higher = more signal, called active from +8 up or from −8 down.
A short description of test [13]: small-molecule binders of probe aNOTCH3, primary screen, biochemical, small-molecule microarray, 635/667 nm fluorescence (AID 1120).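 Note: probe is a biotin-tagged antibody raised against NOTCH3 rather than NOTCH3 protein; score merges spot fluorescence near 667 nm with spot signal to noise.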 Particulars: higher = more signal.
Test [14] in a line: small-molecule binders of probe aNOTCH2, primary screen, biochemical, small-molecule microarray, 635/667 nm fluorescence (AID 1121).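 Note: score merges feature fluorescence read at 667 nm with its signal to noise.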 The note with it: higher = more signal.
The target of test [15] is Carbonic anhydrase 2 (Homo sapiens) (UniProt P00918). The experiment in a line: CAII small-molecule binders, profiling panel, biochemical, small-molecule microarray, Alexa647-labelled CAII (AID 1122). Particulars: CAII-A647 binding fluorescence, higher = more signal.
Test [16] can be described thus: COS7 lysate on small-molecule microarray, probe aHis, 635 nm (AID 1123).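 Note: z-score combines 667nm fluorescence intensity with signal-to-noise per printed compound spot.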 The note with it: COS7 cell lysate, fluorescence, higher = more signal.
Test [17] can be described thus: compound binding in COS7 lysate, probe aLAP1, primary screen, cell lysate, small-molecule microarray (AID 1124).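 Note: lysate comes from COS7 cells expressing LAP1 and is applied at 0.3 µg/mL; score merges spot fluorescence near 667 nm with signal-to-noise over triplicate slides.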 The note with it: probe aLAP1, fluorescence, higher = more signal.
Test [18] deals with Sam68 (KHDRBS1). Briefly: Sam68 small-molecule binders, primary screen, biochemical, small-molecule microarray, 635 nm fluorescence (AID 1125).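 Note: score merges 667 nm channel intensity with signal to noise over triplicate slides.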 The note with it: small-molecule microarray binding, higher = more signal.
Test [19] relates to Chordin-like protein 2 (CHRDL2). Briefly: CHRDL2 small-molecule binders, primary screen, biochemical, small-molecule microarray, 635 nm fluorescence (AID 1126).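 Note: printed compound slides probed with Chrdl2 protein at 4 µg/mL for 1 h at 4 C; score merges 667 nm emission intensity with signal to noise over three replicate slides.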 The note with it: small-molecule microarray binding, fluorescence 635 nm; higher = more signal.
Test [20] deals with Concanavalin-A (Canavalia ensiformis) (UniProt P02866). Briefly: ConA small-molecule binders, primary screen, artefact control for SMM control protein annotation, biochemical, small-molecule microarray, Alexa647 label, 635 nm (AID 1127).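 Note: z combines 667 nm emission intensity with signal-to-noise across three replicate slides.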 The note with it: ConA-A647 binding fluorescence, higher = more signal.
Concanavalin-A (Canavalia ensiformis), sequence (P02866 whole entry, looked up): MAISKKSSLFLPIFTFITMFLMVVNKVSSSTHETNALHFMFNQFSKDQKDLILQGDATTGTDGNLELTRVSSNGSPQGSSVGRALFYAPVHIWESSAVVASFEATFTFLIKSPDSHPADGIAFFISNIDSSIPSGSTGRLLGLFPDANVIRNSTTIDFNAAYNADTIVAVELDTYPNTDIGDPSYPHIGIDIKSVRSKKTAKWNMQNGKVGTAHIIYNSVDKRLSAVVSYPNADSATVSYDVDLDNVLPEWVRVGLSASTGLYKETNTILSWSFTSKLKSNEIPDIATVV

Torsin-1A-interacting protein 1 (Homo sapiens), sequence (Q5JTV8 whole entry, looked up): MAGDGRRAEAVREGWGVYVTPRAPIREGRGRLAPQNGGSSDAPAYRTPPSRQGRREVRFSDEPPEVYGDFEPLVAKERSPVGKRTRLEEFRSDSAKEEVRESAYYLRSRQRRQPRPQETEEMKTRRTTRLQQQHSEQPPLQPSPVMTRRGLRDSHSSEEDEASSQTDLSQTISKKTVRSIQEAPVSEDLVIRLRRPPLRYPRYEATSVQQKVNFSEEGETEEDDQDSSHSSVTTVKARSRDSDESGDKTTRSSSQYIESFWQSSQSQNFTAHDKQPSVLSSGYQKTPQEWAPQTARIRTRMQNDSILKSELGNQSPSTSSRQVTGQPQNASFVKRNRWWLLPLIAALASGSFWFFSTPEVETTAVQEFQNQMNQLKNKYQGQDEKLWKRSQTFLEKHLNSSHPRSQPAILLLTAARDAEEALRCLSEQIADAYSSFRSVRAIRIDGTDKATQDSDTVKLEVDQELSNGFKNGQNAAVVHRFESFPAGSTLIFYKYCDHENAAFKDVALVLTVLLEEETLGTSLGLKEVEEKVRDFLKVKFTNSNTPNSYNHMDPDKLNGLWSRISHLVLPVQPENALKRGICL
Left-right determination factor 2 (Homo sapiens), sequence (O00292 whole entry, looked up): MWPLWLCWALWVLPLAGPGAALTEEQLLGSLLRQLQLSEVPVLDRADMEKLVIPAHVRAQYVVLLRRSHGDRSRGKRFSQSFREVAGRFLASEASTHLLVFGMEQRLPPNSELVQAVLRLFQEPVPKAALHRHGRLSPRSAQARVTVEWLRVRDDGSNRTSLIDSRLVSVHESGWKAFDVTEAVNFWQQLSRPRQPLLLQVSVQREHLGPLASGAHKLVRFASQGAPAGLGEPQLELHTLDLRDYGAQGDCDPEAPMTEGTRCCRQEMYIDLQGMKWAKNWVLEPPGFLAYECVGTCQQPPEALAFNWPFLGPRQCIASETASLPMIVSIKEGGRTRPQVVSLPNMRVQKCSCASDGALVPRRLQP
Alpha-bungarotoxin (Bungarus multicinctus), sequence (P60615 whole entry, looked up): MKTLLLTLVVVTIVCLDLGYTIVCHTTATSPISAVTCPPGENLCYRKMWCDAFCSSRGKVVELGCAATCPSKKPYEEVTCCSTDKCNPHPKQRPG
Albumin (Bos taurus), sequence (P02769 whole entry, looked up): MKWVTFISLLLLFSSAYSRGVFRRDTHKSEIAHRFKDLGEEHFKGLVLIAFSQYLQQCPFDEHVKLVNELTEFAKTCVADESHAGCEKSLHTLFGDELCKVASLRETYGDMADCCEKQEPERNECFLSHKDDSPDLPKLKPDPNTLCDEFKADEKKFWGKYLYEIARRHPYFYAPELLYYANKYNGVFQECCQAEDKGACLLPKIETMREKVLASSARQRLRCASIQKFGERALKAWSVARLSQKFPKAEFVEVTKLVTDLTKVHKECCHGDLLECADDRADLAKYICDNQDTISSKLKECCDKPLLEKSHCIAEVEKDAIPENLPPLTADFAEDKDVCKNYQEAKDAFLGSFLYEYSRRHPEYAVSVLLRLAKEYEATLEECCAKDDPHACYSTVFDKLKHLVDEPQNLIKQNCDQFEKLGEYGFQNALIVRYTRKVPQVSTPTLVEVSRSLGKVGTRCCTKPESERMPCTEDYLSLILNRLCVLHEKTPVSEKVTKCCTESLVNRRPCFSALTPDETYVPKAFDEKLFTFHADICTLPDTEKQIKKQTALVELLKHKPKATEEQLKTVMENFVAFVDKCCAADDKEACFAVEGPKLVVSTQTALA

`C=C(COC)C(=O)CC[C@H](OC(=O)c1cccnc1)c1ccc(CO)o1`: the composite z-score in [1] is -0.132; in [3] it was 0.879; in [4], -0.502; in test [5], -0.875; in test [6], -0.167; in test [7] it was -0.214. Also, the composite z-score in test [8] was -0.447; in test [9] it was 0.659; in [10], -0.0505; in [11], 0.0617; in test [13] it was 0.0225; in test [14], -0.0569. Further, the composite z-score was 0.317 in test [15]; -0.22 in test [16]; -0.237 in test [17]; 0.558 in [18]; 0.686 in test [19]; 0.695 in test [20]. This compound also had a z-score in test [2] of -1.05. In addition, the composite Z-score in test [12] was -0.496 (inactive).

Consider `COCCOC(=O)N1C(=O)[C@@]2(c3cc(C#Cc4ccc(OC)cc4)ccc31)[C@H](c1ccc(OCCO)cc1)N1[C@H](c3ccccc3)[C@H](c3ccccc3)OC(=O)[C@H]1[C@@H]2C(=O)Nc1nc2ccccc2s1`, for which the composite z-score in [1] is 1.34; in [3], 0.225; in test [4] it was 1.91; in test [5], 0.487; in [6], 0.0017; in test [7] it was 1.52. Moreover, the composite z-score was 0.0044 in [8]; 0.699 in test [9]; 0.885 in test [10]; 0.862 in test [11]; -0.0967 in test [13]; 0.0402 in [14]. Besides, the composite z-score in test [15] was 0.309; in test [16], 1.3; in [17], 0.176; in test [18] it was 1.29; in test [19], -0.122; in [20] it was 1.13. The compound further displayed a z-score in test [2] of -1.54. In addition, the composite Z-score in [12] was -0.436 (inactive).

Turning to `COC(=O)C1=CC(CCCO)=CC(C)N(Cc2cccc(OC(F)(F)F)c2)C=C1C(=O)OC` (stereo not given), the composite z-score is 1.35 in test [1]; -0.708 in [3]; 1.02 in test [4]; 1.15 in [5]; -0.0643 in test [6]; 0.0929 in test [7]. Further, the composite z-score in [8] was 0.716; in test [9], 0.595; in [10] it was 0.498; in [11] it was 1.03; in [13], 0.147; in test [14] it was -0.0743. Moreover, the composite z-score in test [15] was 0.8; in test [16], 2.63; in test [17], 0.348; in test [18], 1.27; in test [19], -0.595; in [20] it was 0.355. The compound further yielded a z-score in test [2] of -0.307. Further, in [12], the composite Z-score was -0.288 (inactive).

`CC(C)OC(=O)CC(=O)CC(O)c1ccc([N+](=O)[O-])cc1` (stereo not given): the composite z-score was 1.13 in test [1]; -0.698 in test [3]; -0.759 in test [4]; -0.833 in test [5]; 0.093 in test [6]; 0.163 in [7]. For the same compound, the composite z-score in test [8] is 0.431; in test [9], 0.47; in test [10] it was -0.292; in [11] it was 0.169; in test [13] it was -0.0413; in [14] it was 0.0215. Further, the composite z-score in test [15] was 0.152; in test [16], 0.666; in [17], 0.447; in test [18] it was 0.543; in test [19], -1.23; in test [20] it was -0.122. This compound also came in with a z-score in [2] of -0.601. The composite Z-score in test [12] was -0.314 (inactive).

Take `O=C(NCC(O)CO)[C@@]1(CCS(=O)(=O)c2ccccc2)COC(c2ccc(OCCCO)cc2)=N1` (stereo not given in full): the composite z-score in test [1] is 1.38; in test [3] it was -0.412; in [4] it was 1.25; in test [5], 1.09; in [6] it was 0.0944; in test [7] it was 0.385. For the same compound, the composite z-score was 1.81 in test [8]; 2.48 in test [9]; 2.58 in test [10]; 0.927 in [11]; 0.241 in test [13]; 0.0342 in [14]. Also, the composite z-score is 0.863 in test [15]; 3.35 in [16]; -0.0542 in test [17]; 0.679 in [18]; -0.734 in test [19]; 0.572 in test [20]. In test [2], this compound returned a z-score of -0.119. Besides, the composite Z-score in test [12] was 0.538 (inactive).

`COCCOC(=O)N1C(=O)[C@@]2(c3cc(C#CCCO)ccc31)[C@H](c1ccccc1OCCO)N1[C@H](c3ccccc3)[C@H](c3ccccc3)OC(=O)[C@H]1[C@@H]2C(=O)N1CCCCCCC1`: the composite z-score was 1.4 in test [1]; 0.994 in test [3]; 2.58 in test [4]; 1.09 in test [5]; 0.495 in [6]; 1.94 in test [7]. Besides, the composite z-score in [8] was determined as 2.8; in [9], 3.04; in test [10], 2.2; in test [11], 0.86; in [13], 1.39; in [14] it was 0.333. Besides, the composite z-score in test [15] was determined as 0.761; in test [16], 3.2; in test [17], 0.796; in test [18] it was 1.29; in test [19], 1.05; in [20] it was 1.11. The same compound returned a z-score in test [2] of -2.25. Moreover, the composite Z-score in [12] is 0.358 (inactive).
